Experimental data from PubChem BioAssay AID1491 (National Center for Advancing Translational Sciences (NCATS), 2009).
Inconclusive results are not listed. The source made the active and inactive calls. Calls follow the shape of the dose curve; as a rule, active = well fitted inhibition curve with a large enough effect in the main read-out, with a control signal flat; inconclusive = small, poorly fitted or top-dose-only effect, or a change in a side signal; inactive = flat fitted curve, though single readings scatter.

Molecular target: Neuropeptide S receptor (Homo sapiens) (UniProt Q6W5P4)
Sequence (Q6W5P4 whole entry, looked up): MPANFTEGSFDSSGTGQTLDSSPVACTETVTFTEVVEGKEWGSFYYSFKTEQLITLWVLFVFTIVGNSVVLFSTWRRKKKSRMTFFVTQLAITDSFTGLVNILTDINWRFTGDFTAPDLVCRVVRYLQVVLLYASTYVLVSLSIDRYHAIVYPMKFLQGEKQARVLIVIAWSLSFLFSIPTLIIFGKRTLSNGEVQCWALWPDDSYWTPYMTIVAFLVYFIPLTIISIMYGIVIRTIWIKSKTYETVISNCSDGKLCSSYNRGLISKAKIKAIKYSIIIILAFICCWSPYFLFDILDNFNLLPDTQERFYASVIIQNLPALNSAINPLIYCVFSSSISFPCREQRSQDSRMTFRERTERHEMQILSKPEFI
Assay: Confirmation Concentration-Response Assay for Antagonists of the Neuropeptide S Receptor: cAMP Signal Transduction;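 as to activity change, negative = inhibition: 0% = DMSO with NPS and full inhibition = wells lacking NPS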
Conditions: CHO-NPSR cells, cAMP TR-FRET, antagonist mode; series mostly up to 22.3 µM; activity change, negative = inhibition: at the top concentration
Description: NIH Chemical Genomics Center [NCGC] NIH Molecular Libraries Probe Production centers Network [MLPCN] MLPCN Grant: X01-DA026210-01 Assay Submitter (PI): Heilig, Markus Alexander NCGC Assay Overview: Neuropeptide S receptor (NPSR), previously known as GPR154, is a recently de-orphanized G protein coupled receptor. Its endogenous ligand is the 20 amino acids peptide Neuropeptide S (NPS). […] NPS and its receptor are found in various tissues. Specifically they are highly expressed in brain areas that have been implicated in modulation of arousal, stress and anxiety. Central administration of NPS in mice produces an unusual profile of activity by inducing wakefulness and arousal, while at the same time suppressing anxiety. Therefore, NPSR may represent a novel drug target for the treatment of sleep and anxiety disorders. To identify NPSR antagonists, we developed a cell-based cAMP assay. NPS can stimulate the production of cAMP in Chinese hamster ovary cells stably expressing NPS receptor. This change in intracellular cAMP level can be detected by a homogeneous LANCE cAMP assay based on the TR-FRET (time resolved fluorescence resonance energy transfer) between a europium-labeled cAMP tracer complex and a cAMP-specific antibody labeled with Alexa Fluor 647. The europium-labeled cAMP tracer complex is formed by the tight interaction between Biotin-cAMP (b-cAMP) and streptavidin labeled with Europium-W8044 chelate (Eu-SA). Light pulse at 320 nm excites the europium of the cAMP tracer and the energy emitted is transferred to the Alexa molecule bound to the cAMP antibody, generating a TR-FRET signal at 665 nm. Residual energy from the europium will produce a light at 620 nm. The native unlabeled cAMP from cell lysates competes with the europium-cAMP tracer for antibody binding and reversely reduces the emission signal of Alexa by interrupting FRET between the two labeled molecules. Both emission signals from the FRET donor (620 nm) and the acceptor (665 nm) can be detected by a plate reader in the TRF mode. Expression of result in fluorescence ratio (665 nm/620 nm) helps to normalize differences due to cell density and reagent dispensing. This assay was successfully optimized to a 1536-well plate format. Select compounds from the primary screen (AID 1461) were chosen for confirmation based on potency, efficacy, SAR, and activity across other assays in PubChem and at NCGC. Other compounds are analogs of active compounds from the primary sceen.
NCGC Assay Protocol Summary: A Chinese hamster ovary (CHO) cell line stably expressing the NPS receptor (CHO-NPSR) was obtained from Dr. Heilig lab at NIAAA and maintained in F-12 Kaighn's media (Invitrogen, Carlsbad, CA, 21127) supplemented with 10 % FBS, 100 units/ml penicillin, 100 ug/ml streptomycin and 250 ug/ml geneticin at 37C, 5% CO2 in a humidified atmosphere. Before the assay, aliquots of cells were frozen and stored at -135C. The assay was performed in 1536-well format. Data are reported for both the ratio of the two emission wavelengths, and also for the component 'donor' channel, Em2=620. […] IC50 values were determined from concentration-response data modeled with the standard Hill equation. NPS 1536-well assay protocol: (1) Fresh or frozen CHO-NPSR cells were suspended in F-12 Kaighn's media supplemented with 10 % FBS, 100 units/ml penicillin and 100 ug/ml streptomycin. Cells were plated at 4 ul/well (1200 cells) to white, tissue culture treated 1536-well plates, and then cultured at 37C, 5 % CO2 for 16 to 30 hours. (2) Add 23 nl/well of compound in DMSO solution. The final titration for each compound was between 0.6 nM and 46 uM. (3) Add 1 ul of stimulation reagent (1X HBSS buffer, 5 mM HEPES, 0.1% BSA, 500 uM RO-201724 (Sigma-Aldrich, B8279), 1.5% Alexa 647-labeled anti-cAMP antibody (from Perkin Elmer), 100 nM NPS) (4) Incubation at 37C, 5 % CO2 for 60 min. (5) Add 1 ul/well detection reagent. […]
Potency is read from the fitted curve at half-maximal effect.

| Structure (SMILES) | Potency | activity change, negative = inhibition |
| --- | --- | --- |
| Cc1cccc(N2C(=O)NC(=O)/C(=C\c3cnn(-c4ccccc4)c3)C2=O)c1 | 10 µM (active) | – |
| CCOC(=O)c1c(-n2c(C)cc(C=C3C(=O)NC(=S)NC3=O)c2C)sc2c1CCCC2 | 10 µM (active) | – |
| Cc1cc(C=C2C(=O)NC(=S)NC2=O)c(C)n1-c1ccc2c(c1)OCO2 | 12.6 µM (active) | – |
| Cn1ncnc2c(=O)n(C)c(=O)nc1-2 | – | -1.28% (inactive) |
| CN(C)C(=S)SSC(=S)N(C)C | – | -2.55% (inactive) |
| C=C(C=O)CC1CC(O)[C@]2(C)OC3CC4OC5C[C@]6(C)O[C@]7(C)CCC8OC9C[C@]%10(C)OC%11C(C)=CC(=O)OC%11CC%10OC9C[C@@H](C)C8OC7CC6O[C@]5(C)CC5OC5C4OC3CC2O1 (stereo partly specified) | – | -10.3% (inactive) |
| C[C@H]1CCCC(=O)CCCCCc2cc(O)cc(O)c2C(=O)O1 | – | -3.65% (inactive) |
| C=C1C(=O)O[C@@H]2C[C@@H](C)[C@@H]3C=CC(=O)[C@@]3(C)[C@@H](OC(=O)CC(=O)O[C@H]3[C@@H]4C(=C)C(=O)O[C@@H]4C[C@@H](C)[C@@H]4C=CC(=O)[C@]43C)[C@H]12 | 1 µM (active) | – |
| Cc1c(P(=S)(c2ccccc2)c2ccccc2)[n+]2ccccc2n1C | 1.12 µM (active) | – |
| C=CCN1C(=O)/C(=C/c2cccs2)C(=O)NC1=S | 11.2 µM (active) | – |
| CC(=O)Nc1cc([As](=O)(O)O)ccc1O | – | -4.93% (inactive) |
